Records with an inconclusive call do not appear. Active and inactive are the calls of the source. Rule for the calls, unless noted: active = hit-call score of the fitted dose curve at least 0.9, where 1 is the maximum; inactive = score below 0.9.

The target in assay [1] is Aryl hydrocarbon receptor (Homo sapiens) (UniProt P35869). Put plainly: ATG_Ahr_CIS: Attagene CIS-FACTORIAL HepG2 Assay for human Aryl Hydrocarbon Receptor (Ahr) (AID 2282930). Conditions: HepG2 AhR cis-factorial reporter transcription; actives raise or lower the signal. The procedure, abridged: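 Values derive from bidirectional fitting against DMSO negative control. Underlying signal: cis-element reporter mRNA in transiently transfected HepG2, harvested 24 h post-dose and measured by RT-PCR plus capillary electrophoresis.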

Assay [2] is described as follows: ATG_M_61_CIS: Attagene CIS-FACTORIAL HepG2 Assay for M61 Transcription Factor (Internal Marker) (AID 2282937). The note with it: HepG2 Attagene CIS-FACTORIAL M61 internal marker reporter; actives raise or lower the signal. In outline: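 Fluorescence from labelled cDNA fragments, separated by capillary electrophoresis, quantifies reporter induction. HepG2 cells bearing transiently transfected cis-promoter MRTUs were incubated with test chemical for 24 h; DMSO defined baseline for gain/loss fitting.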

Assay [3] can be described thus: ATG_EGR_CIS: Attagene CIS-FACTORIAL HepG2 Assay for human Early Growth Response 1 (EGR1) (AID 2282938). The note with it: HepG2 Attagene CIS-FACTORIAL EGR reporter mRNA; actives raise or lower the signal. In outline: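 Cell-based multiplex transcription assay: HepG2 carrying transfected cis-element reporter units, 24 h chemical treatment. Fluorescence from capillary electrophoresis of RT-PCR products gives mRNA levels; fitting is bidirectional relative to DMSO.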

Assay [4] in a line: ATG_GRE_CIS: Attagene CIS-FACTORIAL HepG2 Assay for human Glucocorticoid Response Elements (GRE) (AID 2282947). Conditions: HepG2 GRE cis-reporter, Attagene multiplex mRNA; actives raise or lower the signal. In outline: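 Cells (HepG2) bearing transfected cis-promoter reporter transcription units were treated with chemical for 24 hours. Reporter mRNA was measured via RT-PCR with capillary electrophoresis, and activity was fitted in both directions relative to DMSO.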

A short description of assay [5]: ATG_M_06_CIS: Attagene CIS-FACTORIAL HepG2 Assay for M06 Transcription Factor (Internal Marker) (AID 2282950). Conditions: HepG2 Attagene CIS-FACTORIAL M06 internal marker reporter; actives raise or lower the signal. The procedure, abridged: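 Cells (HepG2, transiently carrying cis-driven reporter units) receive chemical for 24 h before RNA isolation. Reporter cDNA is PCR-amplified, FAM-labelled by primer extension, HpaI-digested and sized on a capillary analyser.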

Assay [6] has as its target Hypoxia-inducible factor 1-alpha (Homo sapiens) (UniProt Q16665). The experiment in a line: ATG_HIF1a_CIS: Attagene CIS-FACTORIAL HepG2 Assay for human Hypoxia Inducible Factor 1 (HIF1A) (AID 2282951). The note with it: HepG2 Attagene cis-factorial HIF1a reporter transcription; actives raise or lower the signal. In outline: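 In this multiplexed cell assay, HepG2 cells bearing transfected cis reporters are dosed for 24 h and reporter mRNA is read by RT-PCR plus capillary electrophoresis; signal increases and decreases are both scored against DMSO.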

The nature of assay [7]: ATG_MRE_CIS: Attagene CIS-FACTORIAL HepG2 Assay for human Metal Responsive Element (MRE) (AID 2282954). Conditions: HepG2 MRE cis-reporter transcription, Attagene multiplex; actives raise or lower the signal. The procedure, abridged: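 Cells were transfected with cis-promoter reporter transcription units, then dosed for 24 h. RNA was reverse-transcribed, amplified, fluorescently labelled and resolved by capillary electrophoresis, and activity was fitted in both directions relative to DMSO.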

The nature of assay [8]: ATG_TGFb_CIS: Attagene CIS-FACTORIAL HepG2 Assay for human Transforming Growth Factor (TGF) (AID 2282967). The note with it: HepG2 Attagene CIS TGFb reporter, mRNA transcription; actives raise or lower the signal. The procedure, abridged: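 Liver HepG2 line, cis-factorial reporter panel, 24 h dosing. Quantitation: RT-PCR products labeled with 6-FAM, cut with HpaI, resolved by capillary electrophoresis; DMSO-referenced bidirectional analysis.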

Assay [9] is described as follows: ATG_VDRE_CIS: Attagene CIS-FACTORIAL HepG2 Assay for human Vitamin D Receptor Element (VDRE) (AID 2282968). Conditions: HepG2 VDRE cis-reporter transcription, actives raise or lower the signal. The procedure, abridged:
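Steps: transfect HepG2 with multiple reporter transcription units; dose chemicals 24 h; isolate RNA; RT-PCR; label with 6-FAM primer extension; HpaI digest; capillary electrophoresis. Curves fitted both directions against DMSO.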

In assay [10] the target is Transcriptional activator Myb (Homo sapiens) (UniProt P10242). The experiment in a line: ATG_Myb_CIS: Attagene CIS-FACTORIAL HepG2 Assay for human Myeloblastosis (Myb) Proto-Oncogene Transcription Factor (AID 2282986). The note with it: HepG2 Attagene CIS-FACTORIAL Myb reporter transcription; actives raise or lower the signal. In outline: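 Fluorescence signals from capillary electrophoresis of RT-PCR-amplified reporter cDNA give the read-out. Cells: HepG2 transfected with multiple cis-regulated reporter units. Exposure lasts 24 hours; DMSO defines baseline for gain or loss of signal.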

The target in assay [11] is Nuclear respiratory factor 1 (Homo sapiens) (UniProt Q16656). The experiment in a line: ATG_NRF1_CIS: Attagene CIS-FACTORIAL HepG2 Assay for human Nuclear Respiratory Factor 1 (NRF1) Orphan Gene (AID 2282987). The note with it: HepG2 NRF1 cis-element reporter, Attagene multiplex; actives raise or lower the signal. The procedure, abridged: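 Transcriptional reporter readout, one component of a 52-endpoint multiplexed HepG2 panel. Exposure 24 h; mRNA detected via RT-PCR and fluorescent capillary electrophoresis; fitting in both directions against DMSO.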

Assay [12] in a line: ATG_NFI_CIS: Attagene CIS-FACTORIAL HepG2 Assay for human Nuclear Factor I (NFI) (AID 2282989). The note with it: HepG2 cis-regulatory reporter, NFI response element transcription; actives raise or lower the signal. The procedure, abridged: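 Transfected HepG2 liver cells, exposed 24 h, supplied total RNA for oligo(dT) reverse transcription and reporter-specific PCR. Labelled, HpaI-cut fragments were sized by capillary electrophoresis; DMSO set the baseline for bidirectional fitting.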

For assay [13], the target named is Myc proto-oncogene protein (Homo sapiens) (UniProt P01106). The experiment in a line: ATG_Myc_CIS: Attagene CIS-FACTORIAL HepG2 Assay for human Myelocytomatosis (Myc) Proto-Oncogene Transcription Factor (AID 2282990). The note with it: HepG2, Attagene cis-reporter transcription factor activity; actives raise or lower the signal. The procedure, abridged: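 Multiplexed cis-reporter transcription in HepG2 cells after 24 h chemical treatment. Reporter mRNA measured by RT-PCR and capillary electrophoresis fluorescence; activity fitted bidirectionally against DMSO control.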

The nature of assay [14]: ATG_NF_kB_CIS: Attagene CIS-FACTORIAL HepG2 Assay for human Nuclear Factor Kappa B (NF-kB) (AID 2282991). Conditions: HepG2 Attagene cis-factorial NF-kB reporter mRNA; actives raise or lower the signal. The procedure, abridged: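 HepG2, transient multi-reporter transfection, cis promoter elements (endogenous TFs). 24 h exposure. Total RNA → RT → PCR → 6-FAM label → HpaI → CE. Gain/loss vs DMSO.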

The nature of assay [15]: ATG_NRF2_ARE_CIS: Attagene CIS-FACTORIAL HepG2 Assay for human Nuclear Factor Erythroid 2 Related Factor 2 (NFR2) response to Antioxidant Response Elements (ARE) (AID 2282992). The note with it: HepG2 Attagene ARE/NRF2 reporter, transcription factor activity; actives raise or lower the signal. In outline:
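Fluorescence intensity of reporter-specific cDNA fragments, separated by capillary electrophoresis, reflects mRNA induction in transfected HepG2 cells at 24 h. Activity is fitted bidirectionally, DMSO serving as baseline.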

Assay [16] is described as follows: ATG_Oct_MLP_CIS: Attagene CIS-FACTORIAL HepG2 Assay for human Octamer-Binding Transcription Factor (Oct) (AID 2282993). Conditions: HepG2 Attagene cis-factorial Oct reporter, mRNA; actives raise or lower the signal. The procedure, abridged: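 Using HepG2 cells bearing transfected cis-reporter constructs, mRNA induction was read after 24 h by fluorescent RT-PCR and capillary electrophoresis, with DMSO defining baseline for gain- or loss-of-signal fits.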

For assay [17], the target named is Cellular tumor antigen p53 (Homo sapiens) (UniProt P04637). Put plainly: ATG_p53_CIS: Attagene CIS-FACTORIAL HepG2 Assay for human p53 Transcription Factor (AID 2282994). Conditions: HepG2 p53 cis-element reporter, Attagene mRNA; actives raise or lower the signal. In outline:
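Transiently transfected HepG2 (multiple cis reporter transcription units); exposure 24 h; reporter RNA via RT-PCR, 6-FAM extension, 2 h HpaI digest at 37 C, CE detection; DMSO baseline.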

In assay [18] the target is Nuclear receptor subfamily 1 group I member 2 (Homo sapiens) (UniProt O75469). Put plainly: ATG_PXR_TRANS: Attagene TRANS-FACTORIAL HepG2 Assay for human Pregnane X Receptor (PXR) (AID 2283008; active = hit-call score of the fitted dose curve at least 0.9, where 1 is the maximum). In outline: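 Transient HepG2 transfectants carrying multiplexed reporter transcription units; PXR activity read through a Gal4 chimera. 24 h exposure. RT-PCR/CE fluorescence; upward curve fit referenced to DMSO.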

Assay [19] in a line: ATG_XTT_Cytotoxicity: Cytotoxicity Assessment in the Attagene TRANS-FACTORIAL HepG2 Assay (AID 2283584; active = hit-call score of the fitted dose curve at least 0.9, where 1 is the maximum;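 for AC50: cells exposed to compound for 24 h before reading; active means loss of viability signal versus DMSO baseline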). The procedure, abridged:
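Viability endpoint from XTT after 24 h chemical exposure of reporter-transfected human HepG2 liver cells; signal loss fitted relative to DMSO negative control.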

The nature of assay [20]: ATG_BRE_CIS: Attagene CIS-FACTORIAL HepG2 Assay for human Bone Morphogenetic Protein (BMP) Response Element (BRE) (AID 2282933). The note with it: HepG2 BMP response element reporter, Attagene transcription factor profiling; actives raise or lower the signal. In outline:
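A HepG2 multiplex reporter system measured inducible reporter mRNA 24 h post-dosing. Detection: RT-PCR, 6-FAM primer extension, HpaI digestion, capillary electrophoresis. Activity fitted bidirectionally relative to DMSO.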

Sequence of Transcriptional activator Myb (Homo sapiens) (P10242 whole entry, looked up): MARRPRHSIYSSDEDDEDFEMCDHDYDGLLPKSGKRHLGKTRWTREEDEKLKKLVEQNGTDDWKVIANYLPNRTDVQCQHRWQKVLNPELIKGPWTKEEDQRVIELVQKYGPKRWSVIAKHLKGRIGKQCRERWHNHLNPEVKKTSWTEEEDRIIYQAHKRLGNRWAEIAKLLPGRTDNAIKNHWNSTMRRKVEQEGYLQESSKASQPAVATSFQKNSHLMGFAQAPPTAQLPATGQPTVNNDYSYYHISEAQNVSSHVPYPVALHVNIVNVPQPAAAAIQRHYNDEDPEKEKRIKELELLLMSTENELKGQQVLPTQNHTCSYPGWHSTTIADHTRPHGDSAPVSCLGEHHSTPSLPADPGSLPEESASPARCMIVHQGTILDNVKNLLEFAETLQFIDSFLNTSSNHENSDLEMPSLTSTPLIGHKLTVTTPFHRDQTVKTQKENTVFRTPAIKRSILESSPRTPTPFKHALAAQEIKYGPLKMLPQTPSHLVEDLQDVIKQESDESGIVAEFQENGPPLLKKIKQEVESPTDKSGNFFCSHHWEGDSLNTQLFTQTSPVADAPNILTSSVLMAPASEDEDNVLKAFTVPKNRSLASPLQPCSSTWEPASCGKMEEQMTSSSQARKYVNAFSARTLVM
Sequence of Myc proto-oncogene protein (Homo sapiens) (P01106 whole entry, looked up): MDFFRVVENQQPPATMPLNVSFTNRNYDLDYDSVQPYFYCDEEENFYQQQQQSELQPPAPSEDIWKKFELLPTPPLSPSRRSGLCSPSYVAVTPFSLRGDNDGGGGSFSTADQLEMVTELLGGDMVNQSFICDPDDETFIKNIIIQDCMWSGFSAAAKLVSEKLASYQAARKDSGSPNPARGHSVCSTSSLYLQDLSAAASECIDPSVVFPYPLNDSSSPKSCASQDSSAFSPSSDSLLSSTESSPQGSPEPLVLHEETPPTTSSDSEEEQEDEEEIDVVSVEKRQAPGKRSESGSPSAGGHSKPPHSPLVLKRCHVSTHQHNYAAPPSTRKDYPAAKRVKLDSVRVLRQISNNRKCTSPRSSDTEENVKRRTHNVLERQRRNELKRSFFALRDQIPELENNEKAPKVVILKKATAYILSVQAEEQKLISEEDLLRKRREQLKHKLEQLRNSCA
Sequence of Nuclear respiratory factor 1 (Homo sapiens) (Q16656 whole entry, looked up): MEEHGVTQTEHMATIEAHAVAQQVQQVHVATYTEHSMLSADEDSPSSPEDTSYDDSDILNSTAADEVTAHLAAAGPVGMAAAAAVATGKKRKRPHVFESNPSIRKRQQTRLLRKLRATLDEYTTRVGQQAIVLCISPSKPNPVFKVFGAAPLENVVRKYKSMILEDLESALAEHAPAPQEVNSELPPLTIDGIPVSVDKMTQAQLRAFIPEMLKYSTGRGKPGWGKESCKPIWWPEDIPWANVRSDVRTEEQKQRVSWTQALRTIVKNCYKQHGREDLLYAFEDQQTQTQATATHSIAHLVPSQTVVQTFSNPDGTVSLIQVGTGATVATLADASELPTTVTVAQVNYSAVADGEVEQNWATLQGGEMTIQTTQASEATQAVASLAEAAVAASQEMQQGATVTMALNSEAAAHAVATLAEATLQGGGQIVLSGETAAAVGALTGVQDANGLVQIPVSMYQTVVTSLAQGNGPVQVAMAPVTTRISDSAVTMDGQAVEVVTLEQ
Sequence of Aryl hydrocarbon receptor (Homo sapiens) (P35869 whole entry, looked up): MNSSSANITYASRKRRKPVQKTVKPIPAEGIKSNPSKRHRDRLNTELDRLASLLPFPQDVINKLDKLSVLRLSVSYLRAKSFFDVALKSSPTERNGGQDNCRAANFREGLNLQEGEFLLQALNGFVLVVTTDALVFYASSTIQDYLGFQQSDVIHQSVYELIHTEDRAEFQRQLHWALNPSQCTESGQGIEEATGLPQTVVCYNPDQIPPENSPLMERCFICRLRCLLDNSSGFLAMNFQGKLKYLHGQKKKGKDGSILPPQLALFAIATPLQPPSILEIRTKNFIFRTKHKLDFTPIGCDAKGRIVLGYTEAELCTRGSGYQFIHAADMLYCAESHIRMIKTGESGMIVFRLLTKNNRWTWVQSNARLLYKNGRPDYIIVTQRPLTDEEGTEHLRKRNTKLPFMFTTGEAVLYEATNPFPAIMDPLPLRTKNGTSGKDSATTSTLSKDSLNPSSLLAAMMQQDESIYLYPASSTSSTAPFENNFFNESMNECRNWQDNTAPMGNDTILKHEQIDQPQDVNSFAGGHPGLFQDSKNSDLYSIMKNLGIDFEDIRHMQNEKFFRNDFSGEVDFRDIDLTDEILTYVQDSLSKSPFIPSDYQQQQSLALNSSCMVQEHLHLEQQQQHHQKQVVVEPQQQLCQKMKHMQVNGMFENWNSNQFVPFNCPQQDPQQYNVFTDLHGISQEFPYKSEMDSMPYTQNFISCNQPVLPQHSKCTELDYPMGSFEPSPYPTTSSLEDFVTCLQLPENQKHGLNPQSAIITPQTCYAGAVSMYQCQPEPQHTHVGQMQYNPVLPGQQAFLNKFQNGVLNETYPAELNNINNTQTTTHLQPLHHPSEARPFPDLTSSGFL
Sequence of Hypoxia-inducible factor 1-alpha (Homo sapiens) (Q16665 whole entry, looked up): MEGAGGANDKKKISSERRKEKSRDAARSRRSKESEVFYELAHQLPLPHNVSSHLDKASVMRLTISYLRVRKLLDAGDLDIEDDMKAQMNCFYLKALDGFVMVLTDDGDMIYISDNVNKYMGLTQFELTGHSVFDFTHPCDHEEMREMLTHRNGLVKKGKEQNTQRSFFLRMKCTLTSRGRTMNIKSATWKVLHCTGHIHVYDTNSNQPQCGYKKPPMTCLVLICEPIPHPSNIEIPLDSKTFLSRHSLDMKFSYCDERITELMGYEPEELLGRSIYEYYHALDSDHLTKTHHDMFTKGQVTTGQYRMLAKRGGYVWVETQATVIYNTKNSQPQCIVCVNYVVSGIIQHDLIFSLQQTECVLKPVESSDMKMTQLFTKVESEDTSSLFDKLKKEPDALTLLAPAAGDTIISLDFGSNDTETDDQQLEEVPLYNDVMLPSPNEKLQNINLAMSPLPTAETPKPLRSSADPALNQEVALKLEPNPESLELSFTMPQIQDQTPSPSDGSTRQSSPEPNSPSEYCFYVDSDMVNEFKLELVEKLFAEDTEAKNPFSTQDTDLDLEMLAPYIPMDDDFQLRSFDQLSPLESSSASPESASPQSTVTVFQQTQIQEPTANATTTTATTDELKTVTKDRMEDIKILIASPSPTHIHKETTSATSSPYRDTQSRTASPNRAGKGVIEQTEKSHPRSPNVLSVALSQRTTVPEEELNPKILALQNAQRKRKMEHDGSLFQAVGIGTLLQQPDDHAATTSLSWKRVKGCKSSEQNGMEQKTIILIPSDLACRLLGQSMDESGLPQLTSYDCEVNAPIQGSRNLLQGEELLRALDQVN
Sequence of Cellular tumor antigen p53 (Homo sapiens) (P04637 whole entry, looked up): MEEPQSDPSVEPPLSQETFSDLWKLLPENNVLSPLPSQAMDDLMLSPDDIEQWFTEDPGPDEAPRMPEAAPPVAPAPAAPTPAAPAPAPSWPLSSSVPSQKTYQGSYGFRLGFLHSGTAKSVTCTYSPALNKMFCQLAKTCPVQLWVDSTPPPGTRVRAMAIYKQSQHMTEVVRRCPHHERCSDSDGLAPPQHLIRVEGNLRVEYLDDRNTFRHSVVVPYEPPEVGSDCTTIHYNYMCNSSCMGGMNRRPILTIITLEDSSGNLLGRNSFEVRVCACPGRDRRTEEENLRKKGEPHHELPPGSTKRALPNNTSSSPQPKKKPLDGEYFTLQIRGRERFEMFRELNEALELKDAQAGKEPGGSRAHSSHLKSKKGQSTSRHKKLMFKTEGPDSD
Sequence of Nuclear receptor subfamily 1 group I member 2 (Homo sapiens) (O75469 whole entry, looked up, the tested form may be a part): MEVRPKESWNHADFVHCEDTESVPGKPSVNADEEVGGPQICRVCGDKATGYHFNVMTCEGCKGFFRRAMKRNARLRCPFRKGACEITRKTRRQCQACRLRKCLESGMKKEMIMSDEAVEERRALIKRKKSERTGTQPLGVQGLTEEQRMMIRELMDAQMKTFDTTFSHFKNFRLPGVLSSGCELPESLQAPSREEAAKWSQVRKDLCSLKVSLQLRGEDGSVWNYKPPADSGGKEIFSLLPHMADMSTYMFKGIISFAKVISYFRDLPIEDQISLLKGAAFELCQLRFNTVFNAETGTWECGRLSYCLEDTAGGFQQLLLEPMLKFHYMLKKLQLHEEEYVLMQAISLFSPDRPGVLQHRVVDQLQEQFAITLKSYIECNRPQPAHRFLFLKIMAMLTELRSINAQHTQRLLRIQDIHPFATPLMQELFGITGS

For `O=[N+]([O-])c1cc(C(F)(F)F)c(Cl)c([N+](=O)[O-])c1Cl`, the result in [1], in assay [2], in assay [4], in assay [5], in assay [6] and in assay [8] was inactive. For the same molecule, the molecule was called inactive in assay [10], in assay [11], in assay [13], in assay [16], in assay [17] and in [18]. The AC50 in assay [3] was 4.82 µM (active); in assay [7], 5.11 µM (active); in [9], 5.51 µM (active); in assay [12], 6.17 µM (active); in assay [14] it was 3.71 µM (active); in assay [15], 1.3 µM (active). Moreover, the AC50 in [19] was 57.7 µM (active).

On to `CCNCC`, for which the result in assay [1], in assay [20], in assay [2], in assay [3], in assay [4] and in assay [5] was inactive. Besides, the molecule was classed as inactive in [6], in assay [8], in assay [9], in assay [10], in [11] and in [12]. Further, the outcome in assay [13], in assay [15], in [16] and in [19] was inactive.

On to `CCCCCc1cc(O)cc(O)c1`, for which the molecule was called inactive in assay [1], in assay [20], in assay [2], in assay [5], in assay [10] and in [11]. The result in [12], in assay [13], in assay [14], in assay [17] and in [19] was inactive. In addition, the AC50 in [3] was 100 µM (active); in assay [6], 100 µM (active); in [9], 16 µM (active); in assay [15], 43.5 µM (active); in [16], 60.8 µM (active); in [18], 11.1 µM (active).

As for `O=[N+]([O-])O`, the result in assay [1], in assay [20], in assay [2], in assay [4], in assay [6] and in assay [7] was inactive. Besides, the molecule was called inactive in assay [8], in assay [10], in [11], in assay [12], in assay [13] and in assay [15]. The outcome in assay [16] and in assay [19] was inactive.

The AC50 is the midpoint of the concentration-response curve, whichever way the signal moves.
